# TWEAK-Fn14 inh = inhibitors of TWEAK-Fn14 signaling, primary screen, luciferase reporter cells, uHTS | TWEAK-stimulated Fn14 reporter cells, luciferase luminescence, 8 h | inhibition, % at 10 µM | 2% of 360,000 active; in the data active = inhibition above about 50%
# TROY signal inh = inhibitors of TROY-driven NF-kB signaling, primary screen, Q293 LMP1-TROYcd cells, NF-kB luciferase, uHTS. AID 1347056, 2019. 0.98% of 360,000 active. inhibition, % at 10 µM. Q293 LMP1-TROYcd NF-kB luciferase reporter, 4 h;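 active = compounds whose plate-normalised and pattern-corrected inhibition of the luciferase reporter signal at the single screening dose is 50% or more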
# Peg3 prom inh = Peg3 promoter-driven luciferase inhibitors, primary screen, cell-based, HeLa, luciferase luminescence. HeLa PEG-Prom luciferase reporter, overnight. inhibition, % at 20 µM. 1.7% of 360,000 active. AID 588405, 2011;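 active = inhibition of at least 50% at 20 µM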
# LMP1 NFkB inh = EBV LMP1-driven NF-kappaB luciferase reporter inhibitors, primary screen, cell-based, luminescence, single point; inhibition, % at 12.5 µM; 0.69% of 350,000 active; LMP1-induced NF-kappaB luciferase reporter cells; in the data active = inhibition above about 41%;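 note: 0% = neutral control wells and 100% = reference inhibitor control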
# Shn3 inh set2 = reduction of Shn3 3'UTR firefly luciferase signal, primary screen, Schnurri-3 inhibitor project, cell-based, Clone20 osteoblasts, set 2 | inhibition, % at 12.5 µM | Clone20 osteoblast Shn3 3'UTR firefly luciferase, 24 h | 0.52% of 360,000 active | AID 588674, 2011;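 active = mean inhibition of at least 75% with every replicate also reaching 75%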;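 note: 0% = median of neutral control wells and 100% = pilot-screen positive control compound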
# TRPM1 prom inh = inhibitors of MITF-dependent TRPM1 promoter reporter, primary screen, cell-based, SK-MEL-5, single point, luciferase | inhibition, % at 12.5 µM | SK-MEL-5 TRPM1 promoter luciferase, 24 h | 0.83% of 330,000 active;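 active = mean inhibition across replicates of 60% or more, whatever share of single replicates reaches that level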
# Numbers without * were called inactive; nt = not tested or not shown. Hits are enriched below; roughly 4.1% of the tested compounds scored in any of these assays.
SMILES,TWEAK-Fn14 inh,TROY signal inh,Peg3 prom inh,LMP1 NFkB inh,Shn3 inh set2,TRPM1 prom inh
Cc1cccc2c1N(C)C(=O)C2=O,23,-1,7,-23,-11,18
CC1C2NC(=O)N(Cc3ccccc3)C1(C)Oc1ccccc12 (configuration not stated),-10,-5,11,5,nt,5
COc1cccc(NC(=O)Cn2c(=O)n(C)c(=O)c3sc4c(c32)COC(C)(C)C4)c1,14,-30,3,7,7,-3
CCOCc1c(C(=O)NC2CCCCCC2)oc2ccccc12,-1,-22,7,-4,18,11
Cc1cccc(C)c1Cn1c(C)c(C(=O)NCc2ccccc2C(F)(F)F)sc1=O,-8,-19,8,nt,-1,nt
Cc1cc(C)n(-c2ccc(C(=O)NC3CCCCC3)cc2)n1,-18,-26,-70,-2,-24,-12
CC12CCC(O)CC1=CCC1C2CCC2(C)C1CCC21CCC(=O)O1 (configuration not stated),-7,10,8,8,13,10
O=C(CN1C(=O)c2ccccc2C1=O)Nc1ccc(-c2nc3ccccc3o2)cc1,72*,nt,-17,-3,-4,-8
CCOc1ccccc1OCCCC(=O)Nc1cc(S(=O)(=O)N2CCOCC2)ccc1OC,-5,-21,9,0,-11,-1
COc1cc(NC(=O)c2cccc3c(-c4cnn(C)c4)coc23)cc(OC)c1OC,44,16,78*,nt,24,nt
COc1ccc(CN2CCC(C(=O)Nc3ccc(Oc4cccnc4)cc3)CC2)c(C)c1C,10,18,6,-7,86*,27
C=Cc1ccc(Cn2c(=O)n(C)c(=O)c3sccc32)cc1,-8,-31,-6,13,54,7
CN(C)CCNc1ncnc2c1sc1nc(-c3ccccc3)c3c(c12)CCCC3,2,39,111*,-9,-26,9
CN(C)CCCNc1nc2sc3c(c2c(=O)n1CCc1ccccc1)CCCCC3,-17,-32,113*,-4,5,65*
CC(C)(O)C#Cc1ccc(CNC[C@H]2O[C@@H](n3cnc4c(N)ncnc43)[C@H](O)[C@@H]2O)s1,-18,-12,0,-8,-3,-6
CCOC(=O)c1nn(-c2ccccc2)c(=O)cc1OCC(=O)Nc1ccccc1OCC,-9,-7,6,-9,-14,0
CCSCc1nnc(SCC(=O)c2ccc(OC)cc2)n1C,84*,nt,-8,-4,2,13
COc1ccc2cc1Oc1ccc(cc1)C[C@H]1c3cc(c(OC)cc3CCN1C)Oc1c(OC)c(OC)cc3c1[C@H](C2)N(C)CC3,-29,-7,93*,-12,38,95*
CC(=O)c1ccc(Nc2cc(C)nc3c(C)cc(C)cc23)cc1,-3,-7,103*,-20,3,54
CC(=O)Nc1ccc(SCC(=O)c2cc(C)n(Cc3cccs3)c2C)cc1,93*,38,46,23,14,5
C/C(=N\Nc1ncnc2sc(C)c(C)c12)c1ccccn1,73*,23,84*,84*,89*,67*
CCCc1ccc(S(=O)(=O)N/N=C(/C)c2ccc3c(c2)OCO3)cc1,-10,5,11,-7,17,2
CCN1CCN(Cc2ccc(NC(=O)c3ccc(C)c(NC(=O)c4csc(-c5ccncc5)n4)c3)cc2C(F)(F)F)CC1,-59,15,-9,18,-1,49
CC(=O)Nc1sc2c(c1-c1nc3ccccc3s1)CN(C(C)C)CC2,1,12,98*,-3,-24,64*
CC(C)(C=O)C1=CC(=O)c2ccccc2C1=O,63*,70*,108*,24,55,39
CC(C)c1ccc2[nH]c3nc(SCC(=O)N4CCOCC4)nnc3c2c1,-21,-23,-77,-11,-24,-33
